Tests used:
Test in all cases: fraction of microhomology deletions among edited reads; higher = more MH deletions
Details in all cases: mESC; 2uM; 72 h treatment, harvest day 5
[1] = compound: CO[C@H]1/C=C/O[C@@]2(C)Oc3c(C)c(O)c4c(O)c(c(/C=N/N5CCN(C6CCCC6)CC5)c(O)c4c3C2=O)NC(=O)/C(C)=C\C=C\[C@H](C)[C@H](O)[C@@H](C)[C@@H](O)[C@@H](C)[C@H](OC(C)=O)[C@@H]1C [Rifapentine]
[2] = compound: COc1ccccc1-c1cc(Nc2cccc(CS(N)(=O)=O)c2)ncn1
[3] = compound: C[C@@H]1CN(CC(=O)Nc2ccc3c(c2)Cc2cccc(-c4cc(=O)cc(N5CCOCC5)o4)c2S3)C[C@H](C)O1
[4] = compound: Cc1cc(C)nc(SCC(=O)Nc2ncc(Cc3cccc4ccccc34)s2)n1
[5] = compound: Cc1cccc(CC(=O)N2CCc3c2ccc(-c2cn(C)c4ncnc(N)c24)c3F)n1
[6] = compound: NC(=O)c1ccc2nc(-c3ccc(Oc4ccc(Cl)cc4)cc3)[nH]c2c1 [Chk 2 inhibitor II (BML-277)]
[7] = compound: Nc1cc(F)ccc1NC(=O)c1ccc(CNC(=O)/C=C/c2cccnc2)cc1 [Tucidinostat (Chidamide)]
[8] = compound: Nc1nc2[nH]cc(CCc3ccc(C(=O)N[C@@H](CCC(=O)O)C(=O)O)cc3)c2c(=O)[nH]1 [Pemetrexed]
[9] = compound: Nc1ncnc2c1c(-c1cnc3[nH]ccc3c1)nn2C1CCCC1
[10] = compound: O=C(c1cccc(Cl)c1F)N1CCN(Cc2cccc(Nc3nccs3)n2)CC1

Target | fraction of microhomology deletions among edited reads [1] | fraction of microhomology deletions among edited reads [2] | fraction of microhomology deletions among edited reads [3] | fraction of microhomology deletions among edited reads [4] | fraction of microhomology deletions among edited reads [5] | fraction of microhomology deletions among edited reads [6] | fraction of microhomology deletions among edited reads [7] | fraction of microhomology deletions among edited reads [8] | fraction of microhomology deletions among edited reads [9] | fraction of microhomology deletions among edited reads [10]
25.0 (DMSO control at this site: 1-bp insertion 0.017, MH deletion 0.774, edited 0.143) GGGCCTGAATGGTGTGGACATCTACTCGCTGGTGAGCTGGTGACTGAAAACATTCAGTGGC | 0.792 | 0.747 | 0.648 | 0.772 | 0.759 | 0.767 | 0.723 | 0.744 | 0.784 | 0.769
26.0 (DMSO control at this site: 1-bp insertion 0.518, MH deletion 0.262, edited 0.026) AGGGCGCGCCCCACGCACTCTGCGGCAAGTCCCTCTGCGGCAAGTCCTCGGCCCGGAAGAC | 0.272 | 0.295 | 0.115 | 0.281 | 0.301 | 0.302 | 0.278 | 0.44 | 0.201 | 0.275
45.0 (DMSO control at this site: 1-bp insertion 0.017, MH deletion 0.666, edited 0.101) TTACACAGCATGAACTGCTAGGTGATGATGTCAGATTCGGTTTTACTAACTTCTCCAAAAA | 0.624 | 0.614 | 0.515 | 0.608 | 0.655 | 0.617 | 0.624 | 0.574 | 0.54 | 0.598
30.0 (DMSO control at this site: 1-bp insertion 0.074, MH deletion 0.67, edited 0.142) GAGCTGGCATGAGTATTTGTGCCACATGGCTCCCACATGGCTCCACATGCAAGTTTGAAAC | 0.684 | 0.599 | 0.335 | 0.69 | 0.586 | 0.67 | 0.607 | 0.644 | 0.635 | 0.638
33.0 (DMSO control at this site: 1-bp insertion 0.008, MH deletion 0.771, edited 0.112) CATTAAGAGCAGCTGCCGGCCCCCAAGTGGACAGAGCTGGCCCTGCTGATTCAACAGTGCA | 0.724 | 0.681 | 0.583 | 0.722 | 0.732 | 0.712 | 0.706 | 0.682 | 0.708 | 0.688
35.0 (DMSO control at this site: 1-bp insertion 0.01, MH deletion 0.72, edited 0.098) CCACTTTTAGAGAGGGTGAAAATCATCAGTTATCATCAGGGCAACAAATTGCTTTCTCCTA | 0.776 | 0.724 | 0.562 | 0.732 | 0.695 | 0.722 | 0.687 | 0.794 | 0.699 | 0.679
3.0 (DMSO control at this site: 1-bp insertion 0.109, MH deletion 0.149, edited 0.09) TGCTAGCGCCCCCACAAAGCGGACCAGCCAGCACTATAGGGAATAAGGCCAACTTGCACCC | 0.188 | 0.178 | 0.0553 | 0.188 | 0.186 | 0.237 | 0.204 | 0.171 | 0.166 | 0.193
44.0 (DMSO control at this site: 1-bp insertion 0.181, MH deletion 0.512, edited 0.123) ACACATACCTTCTTCGAGGCAGCCAGCATGATGAGACAGGTCTCCCACAAACACATCGTGT | 0.531 | 0.451 | 0.295 | 0.506 | 0.384 | 0.539 | 0.491 | 0.583 | 0.479 | 0.486
41.0 (DMSO control at this site: 1-bp insertion 0.022, MH deletion 0.754, edited 0.115) AAAGAGACAGCAGGTATGAATCCATCTTCCTGACCCTTGGGACCAGCCGGGGCAGTGAAGC | 0.699 | 0.733 | 0.67 | 0.703 | 0.715 | 0.742 | 0.709 | 0.678 | 0.722 | 0.694

— the supplement of paper PMC8387472
